Screening data from PubChem.
MCF10A rerep: A quantitative high throughput screen for small molecules that induce DNA re-replication in MCF 10a normal breast cells; MCF 10A DNA re-replication, Hoechst nuclear intensity, 48 h; Potency, µM (series often up to 46.1 µM), actives largely listed as activators; 350,000 compounds, 2.9% hits; AID 624296, 2012; further: nearly all actives have a fitted effect of over 50% in size
SW480 rerep: A quantitative high throughput screen for small molecules that induce DNA re-replication in SW480 colon adenocarcinoma cells | SW480 DNA re-replication, Hoechst DNA content imaging, 48 h | Potency, µM (series often up to 46.1 µM), most hits filed as activators | 340,000 compounds, 1.8% hits | AID 624297, 2012; further: nearly all actives have a fitted effect of over 55% in size
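First, 250 cells per well were seeded. Next, compound or vehicle (23 nL) was pinned in, plates sat 48 hr at 37 C. Finally Hoechst was added for 40 min before fluorescence scanning.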
KB-3-1 tox: qHTS assay for MDR1-selective chemotherapeutics: Primary screen using the parental adenocarcinoma cell KB-3-1. KB-3-1 viability, CellTiter-Glo ATP luminescence, 72 h. Potency, µM (doses to about 46.1 µM), actives largely listed as cytotoxic. 400,000 compounds, 1.4% hits. AID 1347075, 2019; further: nearly all actives have a fitted effect of over 60% in size
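KB-3-1 cells, DMEM (no phenol red) + 10% FBS; compound by pin transfer, 72 h, 37 °C. Readout: CellTiter-Glo luminescence after 10 min. Data normalized, curve-fitted.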
KB-V1 MDR tox: qHTS assay for MDR1-selective chemotherapeutics: Primary screen using the drug-selected MDR subline cells KB-V1 | KB-V1 MDR cells viability, CellTiter-Glo, 72 h | 400,000 compounds, 3.4% hits | Potency, µM (doses to about 46.1 µM), hits mostly cytotoxic; further: nearly all actives have a fitted effect of over 60% in size
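qHTS viability screen in drug-selected KB-V1 MDR cells: 72 h compound treatment at 37 degrees C, ATP luminescence end point.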
ELG1 repair inh: qHTS screen for small molecules that inhibit ELG1-dependent DNA repair in human embryonic kidney (HEK293T) cells expressing luciferase-tagged ELG1 | 330,000 compounds, 2.3% hits | HEK293T ELG1-luciferase reporter, luminescence, 16 h; DNA damage induced by 5-fluorouridine | Potency, µM (highest dose often 46.1 µM), hits mostly inhibitors; further: nearly all actives have a fitted effect of over 55% in size
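Reporter activity after DNA damage by 5-fluorouridine is monitored. Compound-treated cells incubate 16 hr at 37 °C, then ONE-Glo is added for 30 min before luminescence reading.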
Of the large screens only hits and unclear results are named; the others gave an inactive call. Compounds with a hit are over-represented: about 8.1% of the library has one in this group of screens. The call rests on the fitted dose curve; in most records, active means well fitted curve in the direction sought with a large enough effect; inconclusive means small, poorly fitted or top-dose-only effect, or another doubt; inactive means no such curve, though single readings can be large; an effect the other way counts as inactive or inconclusive.

O=C(Nc1cccc(C(F)(F)F)c1)C1CCCN(c2ncccn2)C1 (configuration not stated)	KB-V1 MDR tox 16µM
COc1ccc(S(=O)(=O)Nc2cccc3c2O[C@H](CN(C)S(=O)(=O)c2ccccc2)[C@@H](C)CN([C@H](C)CO)C3=O)cc1	SW480 rerep 0.82µM, KB-V1 MDR tox inconclusive
O=C(Nc1ccc2c(c1)C(=O)N(CC1CCCO1)C2=O)c1ccc(Cl)c(Cl)c1 (configuration not stated)	KB-V1 MDR tox 21µM, ELG1 repair inh 9.2µM
C=CCn1c(C)cc(C2=NNC(=NCc3ccccc3)SC2)c1C	MCF10A rerep inconclusive, SW480 rerep inconclusive, KB-3-1 tox inconclusive, KB-V1 MDR tox 9.2µM, ELG1 repair inh inconclusive
O=C(NCC1CCCO1)c1coc2nc3ccccc3nc12 (configuration not stated)	MCF10A rerep 21µM, KB-V1 MDR tox inconclusive, ELG1 repair inh inconclusive
CCOc1cc(CNCCN2CCOCC2)ccc1OCc1ccccc1Cl	SW480 rerep 21µM
CC1CCN(S(=O)(=O)c2ccc3c(c2)NC(=O)CS3)CC1	none
COc1cccc(/C=N/n2c(-c3ccco3)nc3ccccc3c2=O)c1OC	ELG1 repair inh 5.2µM
O=C(CSc1nc(-c2ccccc2)c(-c2ccccc2)[nH]1)N1CCN(S(=O)(=O)c2ccccc2)CC1	KB-3-1 tox inconclusive, ELG1 repair inh 16.4µM
CC(C)(CC(=O)N1CCN(c2ccc(Cl)cc2)CC1)CC1=NS(=O)(=O)c2ccccc2N1	KB-3-1 tox 15µM, KB-V1 MDR tox 4.1µM, ELG1 repair inh inconclusive
CN(Cc1cccs1)C(=O)Cn1cnc2cc([N+](=O)[O-])ccc2c1=O	MCF10A rerep 0.82µM
O=C(NNc1nc2c(F)cc(F)cc2s1)C1COc2ccccc2O1 (configuration not stated)	MCF10A rerep 0.92µM, KB-V1 MDR tox inconclusive
CCOc1ccccc1Nc1nnc(SCC(=O)NC2CCS(=O)(=O)C2)s1 (configuration not stated)	ELG1 repair inh inconclusive
CCOc1cc(N2CCOCC2)c(OCC)cc1NC(=O)c1ccc(OC)cc1	MCF10A rerep inconclusive, KB-V1 MDR tox inconclusive, ELG1 repair inh inconclusive
COc1cc(CCC(=O)Nc2ccc(C)c(S(=O)(=O)N3CCCCCC3)c2)cc(OC)c1OC	KB-3-1 tox 6.51µM, KB-V1 MDR tox 3.66µM, ELG1 repair inh inconclusive
CCOCCCNC(=S)NCCNc1nc2c(C)cccc2cc1C#N	MCF10A rerep inconclusive, SW480 rerep inconclusive, ELG1 repair inh inconclusive
CN(CC(=O)Nc1ccccc1Br)C(=O)CNC(=O)c1cccs1	none
CCN(CC(=O)Nc1ccccc1Br)Cc1nc2ccccc2c(=O)[nH]1	ELG1 repair inh inconclusive
O=C(Nc1ncccn1)C1c2ccccc2Oc2ccccc21	KB-V1 MDR tox inconclusive
Cc1ccc2c(c1)c(N1CCCC1=O)c(C(=O)Nc1ccc(F)cc1F)n2C	KB-V1 MDR tox inconclusive (no result: MCF10A rerep, SW480 rerep, ELG1 repair inh)
O=C(CCCN1C(=O)/C(=C\c2cccs2)SC1=S)NNC(=O)c1ccncc1	none
O=C(CCS(=O)(=O)c1cccc2nsnc12)Nc1ccc(F)cc1	none (no result: MCF10A rerep, SW480 rerep, ELG1 repair inh)
CCOC(=O)N1CCC(NC(=O)C2CCCN(Cc3nc(-c4cccc(Cl)c4)oc3C)C2)CC1 (configuration not stated)	KB-3-1 tox inconclusive, ELG1 repair inh 9.2µM
Cc1ccc(N=Nc2c(=O)[nH]n3c(C)cc(C)nc23)cc1	none
Cc1cc2c(n1-c1ccc(Br)cc1)CC(C)(C)CC2=O	KB-V1 MDR tox 26µM
O=C(Nc1nc([C@@H]2O[C@H](CO)[C@@H](O)[C@H](O)[C@H]2O)cs1)NC(c1ccccc1)c1ccccc1	KB-3-1 tox 18µM (no result: MCF10A rerep, SW480 rerep, ELG1 repair inh)
CCN(CC)CCCOc1cc2nc(N3CCCN(C)CC3)nc(NC3CCN(C)CC3)c2cc1OC	KB-3-1 tox inconclusive (no result: MCF10A rerep, SW480 rerep, ELG1 repair inh)
COCCOC(=O)c1[nH]c2c(c1C)C(=O)CC(c1ccc(OC)c(OC)c1)C2 (configuration not stated)	ELG1 repair inh inconclusive
N#CC1=C(N)Oc2cc(N)ccc2C1C1CC=CCC1 (configuration not stated)	MCF10A rerep 6.5µM, SW480 rerep 16µM, KB-3-1 tox inconclusive, KB-V1 MDR tox 6.5µM, ELG1 repair inh inconclusive
Cc1ccc(-c2nnc(N3CCN(c4ccccn4)CC3)c3ccccc23)cc1	MCF10A rerep inconclusive, KB-3-1 tox inconclusive, KB-V1 MDR tox inconclusive, ELG1 repair inh 16.4µM
CCOC(=O)C1=C(O)C(=O)NC(c2ccccc2)=C(OCC)C1	SW480 rerep inconclusive, KB-3-1 tox inconclusive
CC(=O)Nc1nc(C)c(-c2csc(Nc3cccc(C(C)=O)c3)n2)s1	KB-3-1 tox inconclusive, KB-V1 MDR tox inconclusive, ELG1 repair inh 5.8µM
CCCc1cc2c(OC(=O)CC)c(-c3ccc(C(=O)OCC)o3)c(=O)oc2cc1OC	MCF10A rerep 20.6µM, SW480 rerep inconclusive
Cc1ccc(NCc2nc3ccccc3n2C)cc1	ELG1 repair inh inconclusive
O=C(O)c1ccc(N=Nc2c(O)ccc3ncccc23)cc1	SW480 rerep 15µM, KB-3-1 tox inconclusive, KB-V1 MDR tox inconclusive, ELG1 repair inh inconclusive
COc1ccc(C(=O)NCCS(=O)(=O)NCc2ccccc2)cc1	none
CCOC(=O)c1ccc(NC(=O)c2ncn3c2C(=O)N[C@H](C)C3)cc1	none (no result: MCF10A rerep, SW480 rerep, ELG1 repair inh)
CCOc1ccc(NC(=O)c2c(OC)cccc2OC)cc1	MCF10A rerep 0.651µM
C/C(CC(=O)Nc1ccc(C)c(Cl)c1)=N\NC(=O)c1ccco1	MCF10A rerep 18µM, KB-V1 MDR tox inconclusive
CCOCCOC(=O)c1[nH]c2c(c1C)C(=O)CC(c1ccc(OC)c(OC)c1)C2 (configuration not stated)	KB-V1 MDR tox inconclusive, ELG1 repair inh inconclusive
O=C(OCCOc1ccc(Br)cc1)c1ccc(Cl)c(S(=O)(=O)N2CCOCC2)c1	none
Cc1nc2ccc([N+](=O)[O-])cc2nc1C	KB-V1 MDR tox inconclusive
COc1ccccc1/C=N/NC(=O)c1nnn(-c2nonc2N)c1-c1cccs1	SW480 rerep 23µM
Cc1cc(C)c(Cn2c(=O)n(CCC(=O)NCc3ccc4c(c3)OCO4)c(=O)c3ccccc32)c(C)c1	KB-V1 MDR tox inconclusive (no result: MCF10A rerep, SW480 rerep, ELG1 repair inh)
CCCCCCNCC(=O)N1CCC(Cc2ccccc2)CC1	ELG1 repair inh inconclusive
Cc1c(Cl)c([N+](=O)[O-])nn1CC(=O)NC(C)C1CC2CCC1C2 (configuration not stated)	KB-3-1 tox 23µM
COc1ccc(-c2nc(S(=O)(=O)c3ccc(C)cc3)c(NCc3ccccc3)o2)cc1	none (no result: MCF10A rerep, SW480 rerep, ELG1 repair inh)
